Among the data in ChEMBL document CHEMBL1201862, “PubChem BioAssay data set” (2004) are GI50 values, retold here.

In all, about 57,000 sequences went through this assay and about 4,200 (7.4%) were called active. Rule as the data show it: active = GI50 up to about 1.1 µM and inactive = higher. These entries were drawn from the full list. Measured potencies and affinities stand elsewhere.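 Interpolation was linear, between the two tested concentrations surrounding the appropriate level; five concentrations were tested over 48 hours in 96-well plates. Abbreviation: GI50, concentration required for 50% inhibition of growth.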

For the test, the system named is UACC-62. The test is described as follows: NCI tumour cell line growth inhibition, 48 h.
Substance “[Bis(aminomethyl)tetramethylenesilane]dichloropaltinum(II), CHEMBL2146205” came in with a GI50 of 16 µM.

As to “[Bis(aminomethyl)ethylmethylsilane]tetrachloroplatinum(IV), CHEMBL2146192”, the GI50 stood at 2.39 µM.

CISPLATIN, CHEMBL11359 yielded a GI50 of 1.18 µM.

On to “[Bis(aminomethyl)dimethylsilane]tetrachloroplatinum(IV), CHEMBL2146190”, for which the GI50 turned out to be 4.57 µM.

In turn, “[Bis(aminomethyl)diethylsilane]tetrachloroplatinum(IV), CHEMBL2146203” gave a GI50 of 3.93 µM.

For the substance “[Bis(aminomethyl)pentamethylenesilane]tetrachloropaltinum(IV), CHEMBL2146204”, the GI50 amounted to 0.935 µM.

Consider “cis-Bis[[(trimethylsilyl)methyl]amino]tetrachloroplatinum(IV), CHEMBL2146191”, for which the GI50 was 5.21 µM.

On to “[Bis(aminomethyl)pentamethylenesilane]dichloropaltinum(II), CHEMBL2146202”, for which the GI50 was 2.72 µM.

For “[Bis(aminomethyl)dimethylsilane]dichloroplatinum (II), CHEMBL2146201”, the GI50 was determined as 15.3 µM.

For “mu-(1,7-nanodiamine-N,N')bis-(cis-aminedichloroplatimum (II)), CHEMBL2146215”, the GI50 was determined as 3.44 µM.

As for “[Bis(aminomethyl)tetramethylenesilane]tetrachloropaltinum(IV), CHEMBL2146189”, the GI50 came to 3.87 µM.
